# Laboratory results: PubChem BioAssay (EPA / NIEHS)
# Inconclusive results are not listed. More than one record can exist for a structure, and the calls need not agree. Calls of active or inactive are those of the source. The calls were made as follows, unless noted: active = hit-call score of the fitted dose curve at least 0.9, where 1 is the maximum; inactive = score below 0.9.
# What was measured:
# [1] = target: Retinoic acid receptor RXR-alpha (Homo sapiens) (UniProt P19793); assay: ATG_RXRa_TRANS: Attagene TRANS-FACTORIAL HepG2 Assay for human Retinoid X Receptor alpha (RXRa) (AID 2283012; active = hit-call score of the fitted dose curve at least 0.9, where 1 is the maximum)
# Method in brief: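 Cells (HepG2) carried transiently transfected GAL4-responsive reporter units. Following a 24 h chemical incubation, reporter mRNA induction was read via RT-PCR fragment analysis; DMSO served as negative control and baseline.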
# [2] = target: human Retinoid X Receptor beta (RXRb), RXRB (gene 6257) (UniProt P28702); assay: ATG_RXRb_TRANS: Attagene TRANS-FACTORIAL HepG2 Assay for human Retinoid X Receptor beta (RXRb) (AID 2283013; active = hit-call score of the fitted dose curve at least 0.9, where 1 is the maximum)
# Method in brief: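 Multiplexed TRANS reporter assay in HepG2; 24 h dosing; reporter mRNA by RT-PCR/CE fluorescence; gain-of-signal relative to DMSO.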
# [3] = target: human Thyroid Receptor alpha (THRa1), THRA (gene 7067) (UniProt P10827); assay: ATG_THRa1_TRANS: Attagene TRANS-FACTORIAL HepG2 Assay for human Thyroid Receptor alpha (THRa1) (AID 2283014; active = hit-call score of the fitted dose curve at least 0.9, where 1 is the maximum)
# Method in brief: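 HepG2 cells transiently transfected with multiplexed GAL4-UAS reporter units for exogenous chimeric THRa1-Gal4; reporter mRNA measured 24 h after dosing by RT-PCR, 6-FAM labelling, HpaI digestion and capillary electrophoresis. Gain-of-signal fitted versus DMSO baseline.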
# [4] = read-out: E-selectin (Homo sapiens) (UniProt P16581); assay: BSK_3C_Eselectin: BioMAP Diversity Plus: 3C Assay for Eselectin Biomarker Activity (AID 2283015); conditions: primary human endothelial cells (HUVEC); actives raise or lower the signal;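 as to outcome: cell surface E-selectin protein quantified by ELISA 24 h after dosing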
# Method in brief: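 Primary human umbilical vein endothelial cells (3C system) were dosed with chemical and cell-surface E-selectin measured by ELISA 24 h later. Bidirectional curve fitting used DMSO as negative control and baseline.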
# [5] = read-out: Monocyte Chemoattractant Protein-1 (MCP1), CCL2 (gene 6347); assay: BSK_3C_MCP1: BioMAP Diversity Plus: 3C Assay for Monocyte Chemoattractant Protein-1 (MCP1) Biomarker Activity (AID 2283017); conditions: primary human endothelial cells (HUVEC); actives raise or lower the signal
# Method in brief: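 Primary human umbilical vein endothelial cells (3C system) were exposed to test chemical for 24 h, after which MCP-1 was quantified by ELISA. Activity was fitted bidirectionally against DMSO as negative control and baseline.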
# [6] = read-out: Monocyte Chemoattractant Protein-1 (MCP1), CCL2 (gene 6347); assay: BSK_4H_MCP1: BioMAP Diversity Plus: 4H Assay for Monocyte Chemoattractant Protein-1 (MCP1) Biomarker Activity (AID 2283018); conditions: primary human endothelial cells (HUVEC); actives raise or lower the signal
# Method in brief: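 Readout: MCP-1 ELISA on compound-treated HUVEC, sampled 24 h post-dosing. Baseline and negative control DMSO; bidirectional fit. Overt toxicity checked alongside by sulforhodamine B protein staining at time of biomarker measurement.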
# [7] = read-out: Human Leukocyte Antigen - DR isotype (HLADR), HLA-DRA (gene 3122); assay: BSK_3C_HLADR: BioMAP Diversity Plus: 3C Assay for Human Leukocyte Antigen - DR isotype (HLADR) Biomarker Activity (AID 2283019); conditions: primary human endothelial cells (HUVEC); actives raise or lower the signal;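 as to outcome: ELISA of cell-surface HLA-DR on HUVEC 24 h after dosing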
# Method in brief: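 Primary human umbilical vein endothelial cells (3C system) were dosed with compound and cell-surface HLA-DR was quantified by ELISA at 24 h. Activity was fitted bidirectionally against DMSO as negative control and baseline.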
# [8] = read-out: Interleukin-8 (IL8), CXCL8 (gene 3576); assay: BSK_3C_IL8: BioMAP Diversity Plus: 3C Assay for Interleukin-8 (IL8) Biomarker Activity (AID 2283020); conditions: primary human endothelial cells (HUVEC); actives raise or lower the signal
# Method in brief: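 Human vascular endothelial cells (umbilical vein) in the 3C system; IL-8 level detected by ELISA at 24 h post-dose, with DMSO as baseline.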
# [9] = read-out: Monokine induced gamma interferon (MIG), CXCL9 (gene 4283); assay: BSK_3C_MIG: BioMAP Diversity Plus: 3C Assay for Monokine induced gamma interferon (MIG) Biomarker Activity (AID 2283021); conditions: primary human endothelial cells (HUVEC); actives raise or lower the signal;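 as to AC50: MIG protein level measured by immunoassay in the treated endothelial cultures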
# Method in brief: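 After 24 h of treatment, human umbilical vein endothelial cultures (3C system) had their MIG biomarker level determined by ELISA, with DMSO serving as negative control.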
# [10] = BSK_3C_SRB: Viability Assessment in the BioMAP Diversity Plus: 3C Assay (AID 2283023); conditions: primary human endothelial cells (HUVEC);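 also: fitted both ways against DMSO so a hit may be signal rise or drop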
# Method in brief: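 Primary human umbilical vein endothelial cells in the 3C system were read 24 h after compound dosing. Total protein was stained with 0.1% sulforhodamine B after 10% TCA fixation and read at 560 nm, with bidirectional fitting against DMSO as baseline.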
# [11] = read-out: Matrix Metallopeptidase 1 (MMP1), MMP1 (gene 4312); assay: BSK_BE3C_MMP1: BioMAP Diversity Plus: BE3C Assay for Matrix Metallopeptidase 1 (MMP1) Biomarker Activity (AID 2283024); conditions: primary human bronchial epithelial cells; actives raise or lower the signal
# Method in brief: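 Dose cells, wait 24 h, run MMP1 ELISA; cells are human bronchial epithelial primaries. Both increases and decreases relative to DMSO counted.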
# [12] = BSK_3C_Vis: BioMAP Diversity Plus: 3C Assay for Morphology Visualization (AID 2283025); conditions: primary human endothelial cells (HUVEC);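 also: fitted both ways so gain or loss versus DMSO counts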;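 as to AC50: light microscopy image of cell morphology used as background control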
# Method in brief: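 Endothelial cells from human umbilical vein were treated with test chemicals for 24 h and inspected by light microscopy for changes in cell conformation.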
# [13] = read-out: Pselectin, SELP (gene 6403); assay: BSK_4H_Pselectin: BioMAP Diversity Plus: 4H Assay for Pselectin Biomarker Activity (AID 2283026); conditions: primary human endothelial cells (HUVEC); actives raise or lower the signal
# Method in brief: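 Human vascular endothelium from umbilical vein; P-selectin measured by ELISA at 24 h post-dose, with cytotoxicity checked by sulforhodamine B total-protein staining in parallel cultures (0.1% SRB after 10% TCA fixation, read at 560 nm).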
# [14] = BSK_4H_SRB: Viability Assessment in the BioMAP Diversity Plus: 4H Assay (AID 2283027); conditions: primary human endothelial cells (HUVEC);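 also: cells exposed to compound for 24 h before staining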
# Method in brief: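 Human umbilical vein endothelial cells, 24 h after chemical dosing; total protein measured by 0.1% sulforhodamine B staining after 10% TCA fixation, read at 560 nm. Bidirectional fitting against DMSO.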
# [15] = BSK_BE3C_SRB: Viability Assessment in the BioMAP Diversity Plus: BE3C Assay (AID 2283028); conditions: primary human bronchial epithelial cells;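 as to AC50: fitted both ways so AC50 may mark signal gain or loss versus DMSO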
# Method in brief: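 Human primary bronchial epithelial cells were exposed to test chemicals for 24 h. Total protein in parallel cultures was then measured by staining with 0.1% sulforhodamine B after 10% TCA fixation, with absorbance read at 560 nm. Activity was fitted bidirectionally against DMSO.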
# [16] = read-out: Thrombomodulin, THBD (gene 7056); assay: BSK_3C_Thrombomodulin: BioMAP Diversity Plus: 3C Assay for Thrombomodulin Biomarker Activity (AID 2283029); conditions: primary human endothelial cells (HUVEC); actives raise or lower the signal
# Method in brief: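 Thrombomodulin ELISA, human primary HUVEC, 24 h post-dose; data fitted in both directions relative to DMSO.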
# [17] = read-out: Urokinase-type plasminogen activator receptor (uPAR), PLAUR (gene 5329); assay: BSK_4H_uPAR: BioMAP Diversity Plus: 4H Assay for Urokinase-type plasminogen activator receptor (uPAR) Biomarker Activity (AID 2283030); conditions: primary human endothelial cells (HUVEC); actives raise or lower the signal
# Method in brief: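 Primary human umbilical vein endothelial cells were exposed to chemical for 24 h before cell-surface uPAR was quantified by ELISA. Activity was fitted bidirectionally against the DMSO negative control baseline.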
# [18] = read-out: Vascular endothelial growth factor receptor 2 (Homo sapiens) (UniProt P35968); assay: BSK_4H_VEGFRII: BioMAP Diversity Plus: 4H Assay for Vascular endothelial growth factor receptor 2 (VEGFR2) Biomarker Activity (AID 2283031); conditions: primary human endothelial cells (HUVEC); actives raise or lower the signal
# Method in brief: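 Primary human umbilical vein endothelial cells in the BioMAP 4H system were dosed with test chemical, and 24 h later VEGFRII was measured by ELISA. Activity was fitted bidirectionally against DMSO as negative control and baseline.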
# [19] = target: human Vitamin D Receptor (VDR), VDR (gene 7421) (UniProt P11473); assay: ATG_VDR_TRANS: Attagene TRANS-FACTORIAL HepG2 Assay for human Vitamin D Receptor (VDR) (AID 2283022; active = hit-call score of the fitted dose curve at least 0.9, where 1 is the maximum)
# Method in brief: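 HepG2 cells were transiently transfected with multiple GAL4-UAS reporter units, so signal reflects exogenous chimeric receptor-Gal4 activity. After 24 h compound exposure, reporter mRNA was measured by RT-PCR, fluorescent labelling and capillary electrophoresis, fitted for gain of signal versus DMSO.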
# Chain of Retinoic acid receptor RXR-alpha (Homo sapiens) (P19793 whole entry, looked up, the tested form may be a part): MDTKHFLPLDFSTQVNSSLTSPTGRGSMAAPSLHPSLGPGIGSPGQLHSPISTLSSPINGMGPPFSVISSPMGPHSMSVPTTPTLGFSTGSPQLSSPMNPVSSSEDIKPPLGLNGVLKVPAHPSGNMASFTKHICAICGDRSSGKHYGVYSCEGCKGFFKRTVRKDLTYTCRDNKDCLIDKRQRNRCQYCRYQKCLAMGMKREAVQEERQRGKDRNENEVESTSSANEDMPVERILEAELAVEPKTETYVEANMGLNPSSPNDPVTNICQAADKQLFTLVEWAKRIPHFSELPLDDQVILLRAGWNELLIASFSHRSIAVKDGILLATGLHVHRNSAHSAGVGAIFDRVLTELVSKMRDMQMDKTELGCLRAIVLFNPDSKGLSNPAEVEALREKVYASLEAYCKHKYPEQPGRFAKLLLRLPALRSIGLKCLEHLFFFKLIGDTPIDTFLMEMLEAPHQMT
# Chain of human Vitamin D Receptor (VDR), VDR (gene 7421) (P11473 whole entry, looked up, the tested form may be a part): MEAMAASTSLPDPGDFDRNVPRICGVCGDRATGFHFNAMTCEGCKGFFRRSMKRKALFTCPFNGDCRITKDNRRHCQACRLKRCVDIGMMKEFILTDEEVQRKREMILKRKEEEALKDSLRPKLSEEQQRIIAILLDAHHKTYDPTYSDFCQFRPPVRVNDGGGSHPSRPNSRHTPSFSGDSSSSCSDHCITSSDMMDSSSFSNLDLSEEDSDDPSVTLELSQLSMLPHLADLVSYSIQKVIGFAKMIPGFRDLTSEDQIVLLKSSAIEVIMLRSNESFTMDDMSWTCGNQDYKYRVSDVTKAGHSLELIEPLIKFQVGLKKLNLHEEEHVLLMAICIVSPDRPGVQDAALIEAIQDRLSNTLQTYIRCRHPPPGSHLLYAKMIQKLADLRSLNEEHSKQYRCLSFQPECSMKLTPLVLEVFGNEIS
# Chain of human Thyroid Receptor alpha (THRa1), THRA (gene 7067) (P10827 whole entry, looked up, the tested form may be a part): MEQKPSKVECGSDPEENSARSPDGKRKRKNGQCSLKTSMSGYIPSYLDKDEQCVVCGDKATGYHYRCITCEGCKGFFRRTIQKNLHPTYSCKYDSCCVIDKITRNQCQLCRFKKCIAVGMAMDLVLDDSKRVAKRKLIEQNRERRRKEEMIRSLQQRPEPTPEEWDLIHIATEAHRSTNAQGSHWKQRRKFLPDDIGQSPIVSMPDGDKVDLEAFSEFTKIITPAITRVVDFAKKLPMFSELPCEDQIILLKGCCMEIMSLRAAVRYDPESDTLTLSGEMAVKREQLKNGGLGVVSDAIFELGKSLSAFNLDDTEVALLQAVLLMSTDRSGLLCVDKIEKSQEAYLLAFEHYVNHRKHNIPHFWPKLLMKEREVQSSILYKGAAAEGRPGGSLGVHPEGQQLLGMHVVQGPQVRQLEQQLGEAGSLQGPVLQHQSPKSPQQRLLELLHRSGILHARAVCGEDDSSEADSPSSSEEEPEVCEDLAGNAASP
# Chain of human Retinoid X Receptor beta (RXRb), RXRB (gene 6257) (P28702 whole entry, looked up): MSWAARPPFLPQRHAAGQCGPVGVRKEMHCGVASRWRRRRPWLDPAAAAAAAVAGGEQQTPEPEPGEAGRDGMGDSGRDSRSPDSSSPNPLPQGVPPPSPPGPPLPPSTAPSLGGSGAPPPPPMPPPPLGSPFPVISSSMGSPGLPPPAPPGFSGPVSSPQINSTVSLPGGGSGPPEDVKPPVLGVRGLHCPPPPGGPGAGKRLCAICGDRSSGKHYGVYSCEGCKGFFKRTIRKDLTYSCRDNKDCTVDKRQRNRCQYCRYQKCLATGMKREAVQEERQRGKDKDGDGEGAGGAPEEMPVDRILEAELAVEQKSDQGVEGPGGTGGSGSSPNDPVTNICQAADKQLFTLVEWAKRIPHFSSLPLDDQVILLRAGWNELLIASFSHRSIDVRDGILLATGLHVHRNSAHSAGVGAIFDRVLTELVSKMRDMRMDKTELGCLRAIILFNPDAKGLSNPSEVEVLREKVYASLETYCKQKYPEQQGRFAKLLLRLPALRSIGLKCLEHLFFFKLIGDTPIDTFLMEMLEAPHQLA
# Chain of E-selectin (Homo sapiens) (P16581 whole entry, looked up): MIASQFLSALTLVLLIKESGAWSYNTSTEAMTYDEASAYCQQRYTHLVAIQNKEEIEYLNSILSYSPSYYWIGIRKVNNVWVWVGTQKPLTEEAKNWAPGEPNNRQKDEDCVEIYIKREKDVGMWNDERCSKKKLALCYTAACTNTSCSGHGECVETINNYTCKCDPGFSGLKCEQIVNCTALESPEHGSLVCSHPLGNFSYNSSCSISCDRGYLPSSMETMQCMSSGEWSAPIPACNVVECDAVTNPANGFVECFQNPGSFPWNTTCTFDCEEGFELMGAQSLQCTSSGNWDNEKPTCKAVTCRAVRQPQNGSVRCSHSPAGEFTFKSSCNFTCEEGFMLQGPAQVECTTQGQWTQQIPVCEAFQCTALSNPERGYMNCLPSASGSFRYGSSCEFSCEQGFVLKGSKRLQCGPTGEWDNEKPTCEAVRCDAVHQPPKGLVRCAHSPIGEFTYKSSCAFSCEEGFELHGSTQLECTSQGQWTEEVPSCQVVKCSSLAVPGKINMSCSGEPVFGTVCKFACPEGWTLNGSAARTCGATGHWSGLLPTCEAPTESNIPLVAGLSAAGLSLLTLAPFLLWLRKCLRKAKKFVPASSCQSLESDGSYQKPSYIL
compound,measurement,setting,value
CCCCCCCCOC(=O)CCCCCCCCC(=O)OCCCCCCCC,outcome,[1],inactive
same,outcome,[2],inactive
same,outcome,[3],inactive
same,outcome,[4],inactive
same,outcome,[5],inactive
same,outcome,[6],inactive
same,outcome,[7],inactive
same,outcome,[8],inactive
same,outcome,[9],inactive
same,outcome,[10],inactive
same,outcome,[11],inactive
same,outcome,[12],inactive
same,outcome,[13],inactive
same,outcome,[14],inactive
same,outcome,[15],inactive
same,outcome,[16],inactive
same,outcome,[17],inactive
same,outcome,[18],inactive
CCC(=C(c1ccc(O)cc1)c1ccc(OCCN(C)C)cc1)c1ccccc1,outcome,[1],inactive
same,outcome,[2],inactive
same,outcome,[3],inactive
same,AC50,[4],11.1 µM (active)
same,AC50,[5],8.6 µM (active)
same,AC50,[6],12.5 µM (active)
same,AC50,[7],8.28 µM (active)
same,AC50,[8],9.28 µM (active)
same,AC50,[9],11.1 µM (active)
same,AC50,[19],11.6 µM (active)
same,outcome,[19],inactive
same,AC50,[10],9.01 µM (active)
same,AC50,[11],12.2 µM (active)
same,AC50,[12],6.97 µM (active)
same,AC50,[13],6.16 µM (active)
same,AC50,[15],9.32 µM (active)
same,AC50,[16],12.8 µM (active)
same,AC50,[17],7.41 µM (active)
same,outcome,[18],inactive
CC(O)C(=O)O (centres undefined),outcome,[1],inactive
same,outcome,[2],inactive
same,outcome,[3],inactive
same,outcome,[19],inactive
O=C(/C=C/c1ccc(O)cc1)CC(=O)/C=C/c1ccc(O)cc1,outcome,[1],inactive
same,outcome,[2],inactive
same,outcome,[3],inactive
